Assay outcomes deposited in PubChem BioAssay by National Center for Advancing Translational Sciences (NCATS).
G9a block: inhibitors of human histone lysine methyltransferase G9a. 8.8% of 350,000 active. Potency, µM (highest dose often 102 µM), inactives show at the highest dose activity, negative = inhibition, most hits filed as inhibitors. G9a H3K9 monomethylation, AlphaScreen, 2 h; further: potency means the concentration at half of the fitted maximal effect; on the % scale 0 is the no-effect control and ±100 the full control effect; nearly all actives have a fitted effect of over 75% in size
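Step 1: enzyme (final 20 nM) with compound, 15 min RT. Step 2: substrate peptide 500 nM and SAM 20 uM, 2 h RT. Step 3: anti-H3K9me1 antibody and AlphaScreen beads, 10 min, then plate read.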
Sfp inh: Sfp phosphopantetheinyl transferase inhibition; Potency, µM, without a hit: largest response in the series, negative = inhibition, actives largely listed as inhibitors; Biochemical Sfp PPTase activity, qHTS; Q9F4F7; 3.5% of 310,000 active; AID 1490;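 further: the enzyme is Sfp with the accession as filed and its product quenches rhodamine fluorescence; potency means the concentration at half of the fitted maximal effect; 0% = enzyme reaction without inhibitor and -100% = no enzyme wells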
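Step 1, compound plus 15 nM Sfp-PPTase, 15 min, room temperature. Step 2, add rhodamine-CoA (5 uM) and BHQ-2-YbbR (12.5 uM). Step 3, read 525/598 nm fluorescence at 0 and 30 min.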
PLK1 PBD block: inhibitors of human PLK1 polo-box domain binding; Plk1 PBD binding of FITC phosphopeptide, fluorescence polarization; 2.8% of 360,000 active; P53350; Potency, µM, without a hit: max response, negative = inhibition, most hits filed as inhibitors; further: potency means the concentration at half of the fitted maximal effect; series mostly up to about 57 µM; on the % scale 0 is the no-effect control and ±100 the full control effect; nearly all actives have a fitted effect of over 65% in size
Target sequence (P53350 whole entry, looked up, the tested form may be a part): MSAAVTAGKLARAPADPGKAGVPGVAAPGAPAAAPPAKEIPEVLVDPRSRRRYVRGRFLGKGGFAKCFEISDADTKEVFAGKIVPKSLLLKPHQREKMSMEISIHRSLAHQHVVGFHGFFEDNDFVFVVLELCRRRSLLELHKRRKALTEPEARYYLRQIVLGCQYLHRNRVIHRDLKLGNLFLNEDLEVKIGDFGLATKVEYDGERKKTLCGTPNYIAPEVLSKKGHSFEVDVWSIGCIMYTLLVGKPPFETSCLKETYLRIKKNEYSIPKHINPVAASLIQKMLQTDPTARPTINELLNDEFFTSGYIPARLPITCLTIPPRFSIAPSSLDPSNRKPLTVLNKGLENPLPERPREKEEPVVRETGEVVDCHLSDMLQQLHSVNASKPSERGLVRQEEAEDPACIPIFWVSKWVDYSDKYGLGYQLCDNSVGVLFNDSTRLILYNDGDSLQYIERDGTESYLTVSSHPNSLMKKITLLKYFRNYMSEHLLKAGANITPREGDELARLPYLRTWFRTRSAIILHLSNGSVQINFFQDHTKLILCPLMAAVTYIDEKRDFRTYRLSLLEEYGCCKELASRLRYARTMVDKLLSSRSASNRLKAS
HP1b binding inh: blocks HP1-beta chromodomain binding to methylated histone tails. 0.56% of 390,000 active. P83916. Potency, µM (highest dose often 114 µM), without a hit: at the top dose activity change, negative = inhibition, usual class: inhibitors. AlphaScreen HP1-beta / biotin-H3K9me3 peptide binding; further: potency means the concentration at half of the fitted maximal effect; nearly all actives have a fitted effect of over 70% in size
Target sequence (P83916 whole entry, looked up): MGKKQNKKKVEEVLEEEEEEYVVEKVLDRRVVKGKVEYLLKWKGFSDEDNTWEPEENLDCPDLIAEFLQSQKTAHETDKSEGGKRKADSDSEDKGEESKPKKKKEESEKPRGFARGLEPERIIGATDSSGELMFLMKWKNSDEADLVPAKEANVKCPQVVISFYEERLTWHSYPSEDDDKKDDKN
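Compound inhibition of the preformed complex between 50 nM HP1-beta and 50 nM biotinylated H3K9me3 peptide was read by AlphaScreen. Buffer was PBS pH 7.4 with 0.01% Tween-20. Incubations ran 30 min at room temperature, with 10 ug/mL donor/acceptor beads.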
BAZ2B block: blocks human BAZ2B. AlphaScreen BAZ2B-H3K14Ac peptide displacement. Potency, µM (doses to about 114 µM), without a hit: at the highest dose activity change, negative = inhibition, hits mostly inhibitors. 4.4% of 360,000 active; further: potency means the concentration at half of the fitted maximal effect; on the % scale 0 is the no-effect control and ±100 the full control effect; nearly all actives have a fitted effect of over 60% in size
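BAZ2B 50 nM plus b-H3(5-23)K14Ac 50 nM, PBS pH 7.4/0.01% Tween-20, 30 min RT; compound added (max 110 uM), 30 min RT; streptavidin donor/Ni-chelate acceptor beads 10 ug/mL final, 20 min dark; AlphaScreen read.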
JMJD2A Tudor inh: blocks the human JMJD2A Tudor domain; O75164; Potency, µM (titrated, usually from 114 µM), without a hit: top-dose activity change, negative = inhibition, most hits filed as inhibitors; 4.4% of 390,000 active; AlphaScreen JMJD2A-Tudor / H3K4me3 peptide binding; AID 504339; further: potency means the concentration at half of the fitted maximal effect; on the % scale 0 is the no-effect control and ±100 the full control effect; nearly all actives have a fitted effect of over 50% in size
Sfp inh conf: Sfp phosphopantetheinyl transferase inhibition, confirmation; Potency, µM (titrated, usually from 114 µM), inactives show at the highest dose activity change, negative = inhibition, most hits filed as inhibitors; shares compounds with Sfp inh; 79% of 380 active; Sfp PPTase enzymatic assay, qHTS titration;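 further: potency means the concentration at half of the fitted maximal effect; plate controls were uninhibited Sfp reaction for no effect and no enzyme control for full effect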
Sfp PPTase gel: Inhibits B. subtilis Sfp phosphopantetheinylation. Potency, µM, actives largely listed as inhibitors. purified Sfp, gel-based phosphopantetheinylation read-out. AID 2707. 20% of 210 active. shares compounds with Sfp inh;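 active means potency below 100 µM; inconclusive means dose-dependent response but potency above 100 µM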;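 further: band intensities scaled against SCH202676 control wells before curve fitting; potency is an IC50 for inhibitors of Sfp transfer activity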
An asterisk follows results filed as active; i = inactive; ? = inconclusive; / = no result shown; ! = repeats disagree; [ ] = dose if it differs, or a comment. Only some compounds are listed: those with a hit (about 12% of all), similar ones and a draw of the others. Unless noted, the call rests on the fitted dose curve; in most records, active means well fitted curve in the direction sought with a large enough effect; inconclusive means small, poorly fitted or top-dose-only effect, or another doubt; inactive means no such curve, though single readings can be large; an effect the other way counts as inactive or inconclusive.

SMILES	G9a block	Sfp inh	PLK1 PBD block	HP1b binding inh	BAZ2B block	JMJD2A Tudor inh	Sfp inh conf	Sfp PPTase gel
O=C(O)c1cc(S(=O)(=O)N2CCCCC2)ccc1Cl	5%	10%	-4%	36%	-4%	-2%	/	/
Nc1c(C(=O)Nc2ccccc2F)sc2nc(-c3ccco3)ccc12	?	4µM*	?	16%	-2%	-15%	1.7µM*	/
COc1ccc2[nH]c(=O)c(CN(C(=O)c3ccco3)C3CCCCC3)cc2c1	?	7.9µM*	-8%	28%	32%	-17%	37µM*	i
Nc1ccc(C(=O)n2c3ccccc3c3ccccc32)cc1	8.9µM*	45µM*	-21%	25%	-2%	-21%	?	/
CCOC(=O)c1cc(=O)n2nc(-c3ccccc3F)nc2s1	?	14µM*	-5%	29%	-18%	?	59µM*	/
COc1ccc(OC)c(C(=O)COC(=O)c2cccnc2Cl)c1	1%	4%	-10%	56%	10%	-7%[11.4 µM]	/	/
COc1cc2c(cc1NC(=O)CCCN1C(=O)CCC1=O)oc1ccccc12	3%[12.7 µM]	-5%	?	-1%	-3%	-14%[11.4 µM]	/	/
NC(=O)c1sc2nc(-c3ccco3)ccc2c1N	?	5µM*	-27%	37%	-3%	-19%	6.6µM*	i
CCOC(=O)c1ccc(NC(=O)c2c(NC(=O)CCC(=O)O)sc3c2CCCCC3)cc1	32µM*	11µM*	27µM*	?	-31%	-34%	12µM*	i
Cc1ccc(/C(C#N)=C\c2ccc(N3CCOCC3)o2)cc1	2.5µM*	1.4µM*	12%	?	79µM*	56µM*	13µM*	i
CC(C)Oc1ccc(CNC(=O)Cc2ccc(NC(=O)N3CCSc4ncccc43)cc2)cc1	0%[59 µM]	/	/	39%	-12%	-5%	/	/
Nc1cccnc1Sc1cccc(Cl)c1	-39%	3.2µM*	?	42%	-36%[57.1 µM]	-15%	19µM*	/
CCCS(=O)(=O)N1CC(=O)N(c2cccc(Cl)c2C)C(C)(C(=O)NC2CCCC2)C1 (stereo unspecified)	10%[59 µM]	/	/	-2%	4%	-16%	/	/
COc1ccc2oc(C(=O)OCC(=O)N(C)c3c(N)n(Cc4ccccc4)c(=O)[nH]c3=O)c(C)c2c1	-50%[2.33 µM]	/	-3%	26%	0%	-10%	/	/
COC(=O)C1C(O)CC[C@H]2CN3CCc4c([nH]c5ccccc45)C3C[C@H]12 (stereo partly specified)	/	-2%	/	/	/	/	/	/
C#CCOCCOCCOCCNc1nc(N2CCN(C(=O)[C@H](C)n3cc(CCC(=O)O)nn3)CC2)nc(N2CCN(C(=O)[C@H](Cc3ccc(O)cc3)n3cc(CCO)nn3)CC2)n1	/	/	5%	26%	/	-34%	/	/
COc1ccccc1CN1CCC(n2nccc2NC(=O)CCOc2ccccc2)CC1	?	10%	0%	15%	-21%	-10%	/	/
COc1ccc(C(=O)Nc2ccc(OC)c(OC)c2)cc1	-26%[12.7 µM]	20%	-6%	14%	5%	-19%	/	/
CN(C)c1ncc2nc(-c3ccc(Cl)cc3)c(=O)n(Cc3cccs3)c2n1	22%[0.501 µM]	-6%	/	/	/	/	/	/
O=C(c1ccc(-c2ccc([N+](=O)[O-])cc2)o1)N1CCCCC1	?	16µM*	-11%	-9%	?	?	19µM*	?
c1ccc(-c2nnc(CN3CCCc4ccccc43)o2)cc1	?	14µM*	-25%	-22%	?	-27%[11.4 µM]	47µM*	?
CC(OC(=O)c1ccc2ncsc2c1)C(=O)N(C)C1CCCCC1 (stereo unspecified)	14%[2.33 µM]	/	-7%	15%	?	?	/	/
N#C/C(=C/c1ccc(N2CCCCC2)o1)c1cccc(F)c1	2.5µM*	2.8µM*	-9%	?	40µM*	45µM*	21µM*	19µM*
COc1ccc(-c2noc(CSc3nc4sc(C)c(C)c4c(=O)n3-c3ccccc3)n2)cc1	-12%[59 µM]	4µM*	-8%	25%	-8%	-13%	4.7µM*	i
CCCCOC(=O)c1ccc(NC(=O)Cc2coc3ccc(C(C)C)cc23)cc1	2%[59 µM]	/	/	56%	-14%	7%	/	/
SMILES	G9a block	Sfp inh	PLK1 PBD block	HP1b binding inh	BAZ2B block	JMJD2A Tudor inh	Sfp inh conf	Sfp PPTase gel
OC(CN1CCNCC1)Cn1c2ccc(Br)cc2c2cc(Br)ccc21 (stereo unspecified)	/	35µM*	/	/	/	/	-9%	i
c1cncc(-c2nnc(-c3cccnc3)nn2)c1	8.9µM*	40µM*	6.7µM*	?	-36%	-25%[57.1 µM]	15µM*	/
CO/N=C(/C(=O)N[C@@H]1C(=O)N2C(C(=O)O)=C(CSc3cnns3)CS[C@H]12)c1csc(N)n1	?	40µM*	/	/	/	/	53µM*	56µM*
Nc1nc2c(s1)CCc1c-2cnn1-c1ccccc1	?	2.5µM*	2.7µM*	11µM*	45µM*	25µM*	7.4µM*	/
Cc1ccc(S(=O)(=O)NCC(=O)OCC(=O)NC2CCCCC2)cc1	/	/	-3%	34%	/	-5%	/	/
OC(c1ccc(F)c(F)c1)c1nc(-c2ccoc2)cs1 (stereo unspecified)	/	/	-23%	/	/	/	/	/
COc1cc2nc(N3CCN(C(=O)C4CCCO4)CC3)nc(N)c2cc1OC (stereo unspecified)	?	56µM*!	-15%	7%	2%	?	0%	?
CCOc1ccccc1NC(=O)c1c(NC(=O)CCC(=O)O)sc2c1CCCCC2	25µM*	13µM*	?	-24%	?	45µM*	24µM*	i
CC(C)N(CCC(=O)c1ccc2ccccc2c1)Cc1ccccc1	1.7µM*	4µM*	3.4µM*	-28%	17%	50µM*	15µM*	?
COc1ccc(NC(=O)c2cc(Cl)ccc2NC(=O)c2ccco2)c(OC)c1	-11%	16µM*	-19%	42%	-17%	?	47µM*	i
COCCNc1nc(-c2c(C)noc2C)nc2ccccc12	-14%[0.501 µM]	1%	/	/	/	/	/	/
Oc1ccc(Nc2nc(-c3ccccc3)nc3ccccc23)cc1	-1%	-1%	3%	3%	?	-26%	/	/
Cc1cccc(N2CCC(N3CCN(C4CCCCC4)C(CCO)C3)CC2)c1C (stereo unspecified)	16µM*	10µM*	5%	18%	45µM*	-1%	-7%	i
Cc1ccc(-c2nnc(-c3ccc(NC(=O)c4ccco4)cc3)o2)cc1	8%[12.7 µM]	-2%	-8%	13%	3%	-30%	/	/
COC(=O)Nc1sc2c(c1C(N)=O)CCC(C)C2 (stereo unspecified)	14µM*	3.5µM*	?	10%	-20%	-23%	15µM*	/
